Source: PubChem BioAssay (Tox21)
The source made the active and inactive calls. Entries that show only a call come without a potency. Calls follow the shape of the dose curve; as a rule, active = well fitted cell-killing curve with a large enough effect in the repeat runs; inconclusive = weak or mixed curves, or effect the other way; inactive = flat fitted curve, though single readings scatter.

test: qHTS assay to identify small molecule HDAC inhibitors - cell viability counter screen (AID 1259365); conditions: HCT-116 viability, CellTiter-Glo ATP luminescence, 2 h; series mostly up to 92.4 µM; also: nearly all actives have a fitted effect of over 50% in size
Excerpt: U.S. Tox21 Program National Center for Advancing Translational Sciences [NCATS] NIH Chemical Genomics Center [NCGC] U.S. Environmental Protection Agency [EPA] National Institutes of Environmental Health Sciences [NIEHS] National Toxicology Program [NTP] U.S. Food and Drug Administration [FDA] Tox21 Assay Overview: Histone deacetylases (HDACs) are a group of epigenetic enzymes that regulate gene expression by histone deacetylation. HDACs are capable of introducing epigenetic modifications and such aberrations contribute to the onset and progression of several human diseases, thus making HDACs a popular therapeutic target. For identifying endogenous class I/II HDAC inhibitors a homogenous, luminogenic HDAC I/II cell based assay was used to measure the relative activity of class I and II HDACs from cells. Wild type HCT-116 cells were used to screen Tox21 compound libraries for identifying class I/II HDAC inhibitors.
Tox21 Assay Protocol Summary: HCT-116 cells were dispensed at 1,500 per well in 5uL of culture medium into white solid bottom 1536-well plates (Greiner Bio-One, Monroe, NC) using a Multidrop Combi (Thermo Scientific, Waltham, MA) dispenser. The assay plates were incubated at 37 C and 5% CO2 for an overnight, and then 23nL of compounds dissolved in DMSO and positive control were transferred using a Pintool station (Wako, San Diego, CA). The assay plates were incubated at 37C and 5% CO2 for 2hr. After compound treatment, 4uL of CellTiter-Glo reagent (Promega Corporation, Madison, WI) was added to each well of the assay plates using Flying Reagent Dispenser (FRD, Aurora Discovery, San Diego, CA) and incubated the assay plates at room temperature for 30min. The luminescence signal was quantified using a ViewLux plate reader (Perkin Elmer, Shelton, CT).
Potency is read from the fitted curve at half-maximal effect.

SMILES	Potency
O=C1NC(=O)C(c2ccccc2)(c2ccccc2)N1	inactive
CC(=O)Nc1c(I)c(NC(C)=O)c(I)c(C(=O)O)c1I	inactive
COc1cccc(O)c1O	inactive
CCOc1ccc(NC(C)=O)cc1	inactive
OC[C@H]1O[C@H](O[C@]2(CCl)O[C@H](CCl)[C@@H](O)[C@@H]2O)[C@H](O)[C@@H](O)[C@H]1Cl	inactive
O=C1O[C@H]([C@@H](O)CO)C(O)=C1O	inactive
CCCCCCCC(=O)OCC(COC(=O)CCCCCCC)OC(=O)CCCCCCC	inactive
CC(C)c1c(C(=O)Nc2ccccc2)c(-c2ccccc2)c(-c2ccc(F)cc2)n1CC[C@@H](O)C[C@@H](O)CC(=O)O	inactive
CCN(CC)C(=O)c1cccc(C)c1	inactive
O=c1[nH]cc(F)c(=O)[nH]1	inactive
NS(=O)(=O)c1cc2c(cc1Cl)NCNS2(=O)=O	inactive
Cc1cc(C)nc(NS(=O)(=O)c2ccc(N)cc2)n1	inactive
CCc1nc(N)nc(N)c1-c1ccc(Cl)cc1	inactive
O=C1OC2(c3ccccc31)c1cc(Br)c(O)c(Br)c1Oc1c2cc(Br)c(O)c1Br	inactive
Cc1ncc([N+](=O)[O-])n1CCO	inactive
CN1CCC[C@H]1c1cccnc1	inactive
Nc1ccc([N+](=O)[O-])cc1O	inactive
CCOC(N)=O	inactive
Nc1c2c(nc3ccccc13)CCCC2	inactive
Oc1ccccc1	inactive

SMILES	Potency
CCCC[P+](CCCC)(CCCC)CCCC	inactive
Cc1cn([C@H]2C=C[C@@H](CO)O2)c(=O)[nH]c1=O	inactive
CC(C)C(=O)Nc1ccc([N+](=O)[O-])c(C(F)(F)F)c1	inactive
CN1[C@@H]2CC(OC(=O)[C@H](CO)c3ccccc3)C[C@H]1[C@@H]1O[C@@H]12 (stereo not given in full)	inactive
Nc1ccc2c(c1)CN1C(=O)c3ccccc3C1=N2	11.6 µM (active)
CCCCCCCCCCCC[N+](C)(C)Cc1ccccc1	inactive
NC1CCCCC1	inactive
CN(C)CCOC(C)(c1ccccc1)c1ccccn1 (stereo not given)	inactive
COc1ccc2cc(S(=O)(=O)N[C@H](CC(=O)N[C@H](Cc3ccc(CN4[C@H](C)CCC[C@@H]4C)cc3)C(=O)N(C)C(C)C)c3ccc4c(c3)OCO4)ccc2c1	inactive
CN(C)CCOC(c1ccccc1)c1ccccc1	inactive
Cn1c(=O)c2c(ncn2C)n(C)c1=O	inactive
Cc1cc(=O)oc2cc(O)ccc12	inactive
CC(=O)C(=O)O	inactive
CCCCCCc1ccc(O)cc1O	inactive
Cc1ccc(S(=O)(=O)O)cc1	inactive
NC(CO)(CO)CO	inactive
Nc1c(N=Nc2ccc(-c3ccc(N=Nc4cc(S(=O)(=O)O)c5ccccc5c4N)cc3)cc2)cc(S(=O)(=O)O)c2ccccc12	inactive
C[C@](N)(Cc1ccc(O)c(O)c1)C(=O)O	inactive
C=C(C)C(=O)OCC(C)O (stereo not given)	inactive
CCCCC1(COC(=O)CCC(=O)O)C(=O)N(c2ccccc2)N(c2ccccc2)C1=O	inactive
